The panel holds about 79,000 compounds, 15% with a hit somewhere; the sample as a whole holds those more often. Calls of active or inactive are those of the source. Rule as the data show it: active = growth inhibition above about 70%; inactive = the rest.
Test: NCI Yeast Anticancer Drug Screen. Data for the rad50 strain (AID 155);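 also: 0% = growth of vehicle-only cultures of the same strain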
Settings: S. cerevisiae rad50 strain growth inhibition, hits give high values
Protocol: Growth inhibition of yeast strains with defined genetic alterations is measured as a screen for potential anti-cancer activity. Selected strains with alterations in DNA damage repair or cell cycle control were exposed to compounds and growth inhibition was measured relative to vehicle treated controls. The strain used in this assay is rad50

[1] = at 5.0 µM (retest, dose inferred, filed as 0.5)
[2] = at 50.0 µM (retest, dose inferred, filed as 5.0)

Row | SMILES | growth inhibition (at 1.2 µM) | growth inhibition (at 3.7 µM) | growth inhibition [1] | growth inhibition (at 11.0 µM) | growth inhibition (at 33.0 µM) | growth inhibition [2] | growth inhibition (at 50.0 µM) | growth inhibition (at 100.0 µM)
1 | COc1cc(C(=O)/C=C/c2ccccc2O)ccc1O | 10% (inactive) | 32% (inactive) | 33% (inactive) | 98% (active) | 98% (active) | 98% (active) | 93.2% (active) | 98% (active)
2 | S=C(Nc1ccc(Cl)cc1)SC1CCCCC1 | -4% (inactive) | 9% (inactive) | 12% (inactive) | 96% (active) | 99% (active) | 65% (inactive) | 83.2% (active) | 99% (active)
3 | CCOP(=O)(OCC)C(Cc1ccccc1)N=C(c1ccccc1)c1ccccc1 (stereo not given) | -12% (inactive) | -7% (inactive) | 12% (inactive) | 27% (inactive) | 96% (active) | 7% (inactive) | 98.6% (active) | 98% (active)
4 | O=[N+]([O-])c1cc2no[n+]([O-])c2cc1N1CCCCC1 | 22% (inactive) | 62% (inactive) | 24% (inactive) | 93% (active) | 96% (active) | 74% (active) | 90% (active) | 95% (active)
5 | CC(C)(Br)C(=O)/C=C/c1ccc(Cl)c(Cl)c1 | 4% (inactive) | 3% (inactive) | 17% (inactive) | 1% (inactive) | 4% (inactive) | 64% (inactive) | 87.4% (active) | 4% (inactive)

Reference: PubChem BioAssay (NCI)
